Source: the supplement of paper PMC11732987, “Enantioselective OTUD7B fragment discovery through chemoproteomics screening and high-throughput optimisation” (Communications Chemistry, 2025)

Columns and labels:
Assay in all cases: log2 ratio of Biotin-Ahx-Ub-VS probe labelling (fragment/DMSO); higher = less target engagement (more negative = stronger competition), active = hit call of the paper (q ≤ 0.05, log2 ratio ≤ -1)
Conditions in all cases: compound concentration: 200 uM; treatment time: 3 h
USP34 = USP34 (UniProt Q70CQ2)
Chain of USP34 (Q70CQ2 whole entry, the tested form may be a part): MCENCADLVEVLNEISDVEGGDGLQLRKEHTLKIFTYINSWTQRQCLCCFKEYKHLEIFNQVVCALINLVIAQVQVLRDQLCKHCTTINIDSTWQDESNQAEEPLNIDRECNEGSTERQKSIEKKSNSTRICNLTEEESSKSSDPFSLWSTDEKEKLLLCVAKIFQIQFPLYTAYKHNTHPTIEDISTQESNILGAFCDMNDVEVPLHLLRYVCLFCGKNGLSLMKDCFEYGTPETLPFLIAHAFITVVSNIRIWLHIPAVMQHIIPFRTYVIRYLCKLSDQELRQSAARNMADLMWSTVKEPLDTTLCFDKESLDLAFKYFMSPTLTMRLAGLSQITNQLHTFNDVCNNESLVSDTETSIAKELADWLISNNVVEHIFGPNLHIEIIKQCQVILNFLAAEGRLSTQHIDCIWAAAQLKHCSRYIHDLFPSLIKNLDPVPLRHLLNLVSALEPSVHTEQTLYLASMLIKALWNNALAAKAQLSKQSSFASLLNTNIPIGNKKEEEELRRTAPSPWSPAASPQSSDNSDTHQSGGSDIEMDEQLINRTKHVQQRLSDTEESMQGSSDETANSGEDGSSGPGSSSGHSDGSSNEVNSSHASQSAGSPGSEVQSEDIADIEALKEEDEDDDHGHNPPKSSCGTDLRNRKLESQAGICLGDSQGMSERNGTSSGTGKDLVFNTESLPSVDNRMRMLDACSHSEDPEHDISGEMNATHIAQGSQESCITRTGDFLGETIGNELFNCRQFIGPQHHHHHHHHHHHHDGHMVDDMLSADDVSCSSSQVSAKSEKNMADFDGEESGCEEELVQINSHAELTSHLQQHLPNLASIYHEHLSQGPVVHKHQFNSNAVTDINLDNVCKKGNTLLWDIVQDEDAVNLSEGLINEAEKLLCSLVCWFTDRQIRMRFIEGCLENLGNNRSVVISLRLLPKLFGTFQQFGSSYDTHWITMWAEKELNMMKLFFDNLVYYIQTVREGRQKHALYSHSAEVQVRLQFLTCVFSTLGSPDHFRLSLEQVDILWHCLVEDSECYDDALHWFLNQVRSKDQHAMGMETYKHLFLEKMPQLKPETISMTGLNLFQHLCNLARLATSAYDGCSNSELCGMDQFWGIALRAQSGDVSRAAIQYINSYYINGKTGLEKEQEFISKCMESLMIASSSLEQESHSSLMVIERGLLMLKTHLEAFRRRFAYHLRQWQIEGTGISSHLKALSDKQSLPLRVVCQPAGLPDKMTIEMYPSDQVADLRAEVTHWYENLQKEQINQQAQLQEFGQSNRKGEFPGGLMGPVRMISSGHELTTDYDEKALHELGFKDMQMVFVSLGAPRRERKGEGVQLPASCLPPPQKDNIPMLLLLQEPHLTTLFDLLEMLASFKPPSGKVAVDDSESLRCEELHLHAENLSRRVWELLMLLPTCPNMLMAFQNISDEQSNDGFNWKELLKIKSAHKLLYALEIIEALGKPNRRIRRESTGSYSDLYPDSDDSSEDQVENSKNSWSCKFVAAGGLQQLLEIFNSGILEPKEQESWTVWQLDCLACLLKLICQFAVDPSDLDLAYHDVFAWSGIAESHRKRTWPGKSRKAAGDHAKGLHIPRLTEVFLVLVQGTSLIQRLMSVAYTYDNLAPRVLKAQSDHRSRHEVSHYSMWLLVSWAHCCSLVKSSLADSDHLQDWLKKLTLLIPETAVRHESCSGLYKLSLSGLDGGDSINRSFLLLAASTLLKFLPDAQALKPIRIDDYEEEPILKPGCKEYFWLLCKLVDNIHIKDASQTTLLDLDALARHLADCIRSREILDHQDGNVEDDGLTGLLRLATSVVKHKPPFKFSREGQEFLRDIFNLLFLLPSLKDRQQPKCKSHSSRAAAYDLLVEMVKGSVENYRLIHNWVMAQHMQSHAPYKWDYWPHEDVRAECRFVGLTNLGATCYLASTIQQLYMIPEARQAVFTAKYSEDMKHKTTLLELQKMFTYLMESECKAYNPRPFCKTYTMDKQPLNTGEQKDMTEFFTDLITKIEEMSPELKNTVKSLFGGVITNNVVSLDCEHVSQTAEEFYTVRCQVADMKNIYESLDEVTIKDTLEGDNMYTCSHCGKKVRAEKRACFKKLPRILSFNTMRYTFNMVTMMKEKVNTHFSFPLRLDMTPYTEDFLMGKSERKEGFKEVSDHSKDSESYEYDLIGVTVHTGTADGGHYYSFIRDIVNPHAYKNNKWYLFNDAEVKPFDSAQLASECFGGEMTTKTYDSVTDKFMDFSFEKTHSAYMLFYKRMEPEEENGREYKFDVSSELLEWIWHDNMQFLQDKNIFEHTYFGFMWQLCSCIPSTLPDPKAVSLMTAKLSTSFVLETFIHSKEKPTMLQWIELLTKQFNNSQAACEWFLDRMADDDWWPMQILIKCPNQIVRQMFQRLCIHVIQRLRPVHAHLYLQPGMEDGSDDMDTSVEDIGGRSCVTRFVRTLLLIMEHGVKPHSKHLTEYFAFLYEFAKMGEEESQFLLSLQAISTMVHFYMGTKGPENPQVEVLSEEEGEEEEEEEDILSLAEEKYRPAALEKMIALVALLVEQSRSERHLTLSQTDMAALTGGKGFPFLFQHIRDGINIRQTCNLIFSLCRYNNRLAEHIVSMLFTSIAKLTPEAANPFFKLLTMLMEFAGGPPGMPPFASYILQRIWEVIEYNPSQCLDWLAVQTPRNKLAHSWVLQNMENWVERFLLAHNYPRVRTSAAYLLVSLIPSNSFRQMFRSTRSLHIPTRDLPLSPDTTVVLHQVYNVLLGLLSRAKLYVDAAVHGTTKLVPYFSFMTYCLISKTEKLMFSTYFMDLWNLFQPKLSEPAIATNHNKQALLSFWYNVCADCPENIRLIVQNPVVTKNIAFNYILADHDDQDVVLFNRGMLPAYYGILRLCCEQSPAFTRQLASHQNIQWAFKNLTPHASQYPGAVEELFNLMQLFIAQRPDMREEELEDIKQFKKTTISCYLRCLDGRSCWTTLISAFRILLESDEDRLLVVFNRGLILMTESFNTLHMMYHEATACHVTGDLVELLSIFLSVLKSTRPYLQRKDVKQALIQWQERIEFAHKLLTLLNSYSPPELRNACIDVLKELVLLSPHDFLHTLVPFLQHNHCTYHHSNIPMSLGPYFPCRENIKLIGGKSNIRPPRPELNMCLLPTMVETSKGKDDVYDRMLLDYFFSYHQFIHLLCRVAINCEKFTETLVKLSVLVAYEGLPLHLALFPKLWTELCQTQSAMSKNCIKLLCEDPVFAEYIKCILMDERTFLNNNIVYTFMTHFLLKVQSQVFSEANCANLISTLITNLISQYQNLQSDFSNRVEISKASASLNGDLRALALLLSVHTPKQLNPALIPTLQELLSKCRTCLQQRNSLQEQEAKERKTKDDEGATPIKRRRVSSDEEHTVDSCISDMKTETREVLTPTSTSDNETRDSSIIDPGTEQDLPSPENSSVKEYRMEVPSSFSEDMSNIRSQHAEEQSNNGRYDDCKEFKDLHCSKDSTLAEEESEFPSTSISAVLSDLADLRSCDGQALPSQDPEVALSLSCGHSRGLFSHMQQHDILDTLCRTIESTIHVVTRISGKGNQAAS
How it was run: (§1)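 Labelled DUBs were enriched with NeutrAvidin, digested with LysC and trypsin, and run by diaPASEF LC-MS/MS. The labelling used Biotin-Ahx-Ub-VS at 0.5 µM final for 1 h on HEK293T lysate (495 µg per sample) previously treated in triplicate with fragment at 200 µM or vehicle for 3 h. Values are average log2 fragment/vehicle ratios by unpaired t-test on global-median-normalised Spectronaut quantities of proteins with ≥2 unique peptides.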

USP36 = biological target: T1, USP36 (UniProt Q9P275)
T1 sequence (whole entry): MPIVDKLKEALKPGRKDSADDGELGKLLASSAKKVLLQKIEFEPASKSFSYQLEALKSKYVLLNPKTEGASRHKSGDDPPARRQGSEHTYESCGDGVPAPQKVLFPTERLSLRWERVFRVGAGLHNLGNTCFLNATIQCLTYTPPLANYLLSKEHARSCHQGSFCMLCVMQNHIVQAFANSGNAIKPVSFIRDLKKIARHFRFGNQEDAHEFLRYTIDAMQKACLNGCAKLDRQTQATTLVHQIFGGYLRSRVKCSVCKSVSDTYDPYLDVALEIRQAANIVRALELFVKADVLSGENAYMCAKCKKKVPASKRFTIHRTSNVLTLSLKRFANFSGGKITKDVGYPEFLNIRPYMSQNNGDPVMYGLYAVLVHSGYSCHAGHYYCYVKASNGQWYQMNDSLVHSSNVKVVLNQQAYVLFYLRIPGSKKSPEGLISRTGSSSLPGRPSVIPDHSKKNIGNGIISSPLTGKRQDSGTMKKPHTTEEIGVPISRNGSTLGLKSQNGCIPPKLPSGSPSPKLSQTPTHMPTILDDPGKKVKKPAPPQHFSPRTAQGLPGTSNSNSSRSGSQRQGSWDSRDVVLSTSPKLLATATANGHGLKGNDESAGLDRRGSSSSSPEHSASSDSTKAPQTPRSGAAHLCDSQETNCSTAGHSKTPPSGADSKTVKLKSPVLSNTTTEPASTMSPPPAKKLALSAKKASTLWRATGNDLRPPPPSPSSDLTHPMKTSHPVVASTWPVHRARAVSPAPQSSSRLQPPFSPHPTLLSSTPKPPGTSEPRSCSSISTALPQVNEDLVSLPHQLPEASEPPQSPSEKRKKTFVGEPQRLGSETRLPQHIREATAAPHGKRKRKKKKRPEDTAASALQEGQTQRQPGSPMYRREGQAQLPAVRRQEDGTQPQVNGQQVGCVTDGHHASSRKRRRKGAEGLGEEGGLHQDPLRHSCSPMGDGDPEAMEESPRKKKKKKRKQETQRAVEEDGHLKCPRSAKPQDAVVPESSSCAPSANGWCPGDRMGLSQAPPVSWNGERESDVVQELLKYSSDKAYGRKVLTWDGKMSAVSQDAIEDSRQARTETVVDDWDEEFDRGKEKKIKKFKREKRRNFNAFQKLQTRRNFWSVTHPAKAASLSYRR
How it was run: as §1

USP38 = biological target: T2, USP38 (UniProt Q8NB14)
T2 sequence (whole entry): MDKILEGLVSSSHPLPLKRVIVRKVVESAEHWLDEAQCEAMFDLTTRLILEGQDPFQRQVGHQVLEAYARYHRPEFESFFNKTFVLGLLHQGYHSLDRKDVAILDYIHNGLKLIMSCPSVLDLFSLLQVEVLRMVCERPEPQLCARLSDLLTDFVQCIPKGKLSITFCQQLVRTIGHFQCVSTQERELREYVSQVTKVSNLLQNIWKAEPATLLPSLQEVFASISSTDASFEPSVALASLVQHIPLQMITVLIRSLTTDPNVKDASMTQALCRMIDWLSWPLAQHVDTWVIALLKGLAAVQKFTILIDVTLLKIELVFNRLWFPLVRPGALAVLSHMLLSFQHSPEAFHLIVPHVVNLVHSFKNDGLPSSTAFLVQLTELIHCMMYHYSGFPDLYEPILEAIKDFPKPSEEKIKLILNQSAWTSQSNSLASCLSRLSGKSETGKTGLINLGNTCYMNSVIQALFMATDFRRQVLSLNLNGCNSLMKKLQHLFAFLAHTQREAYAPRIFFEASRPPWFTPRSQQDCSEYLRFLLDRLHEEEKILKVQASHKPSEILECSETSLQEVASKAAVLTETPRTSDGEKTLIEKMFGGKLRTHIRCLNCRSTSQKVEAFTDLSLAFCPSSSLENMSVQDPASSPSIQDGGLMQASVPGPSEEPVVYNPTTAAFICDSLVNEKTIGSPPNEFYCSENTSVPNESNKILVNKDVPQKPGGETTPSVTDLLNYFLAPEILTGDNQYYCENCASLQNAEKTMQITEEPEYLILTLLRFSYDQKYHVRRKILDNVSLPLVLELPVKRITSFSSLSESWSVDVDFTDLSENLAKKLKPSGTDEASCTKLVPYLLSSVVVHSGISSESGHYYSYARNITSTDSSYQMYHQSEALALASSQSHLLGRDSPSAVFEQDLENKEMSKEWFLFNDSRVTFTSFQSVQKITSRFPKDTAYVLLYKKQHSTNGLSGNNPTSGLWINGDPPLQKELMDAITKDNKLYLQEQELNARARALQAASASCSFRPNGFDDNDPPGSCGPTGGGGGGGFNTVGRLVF
How it was run: as §1

USP39 = biological target: T3, USP39 (UniProt Q53GS9)
T3 sequence (whole entry): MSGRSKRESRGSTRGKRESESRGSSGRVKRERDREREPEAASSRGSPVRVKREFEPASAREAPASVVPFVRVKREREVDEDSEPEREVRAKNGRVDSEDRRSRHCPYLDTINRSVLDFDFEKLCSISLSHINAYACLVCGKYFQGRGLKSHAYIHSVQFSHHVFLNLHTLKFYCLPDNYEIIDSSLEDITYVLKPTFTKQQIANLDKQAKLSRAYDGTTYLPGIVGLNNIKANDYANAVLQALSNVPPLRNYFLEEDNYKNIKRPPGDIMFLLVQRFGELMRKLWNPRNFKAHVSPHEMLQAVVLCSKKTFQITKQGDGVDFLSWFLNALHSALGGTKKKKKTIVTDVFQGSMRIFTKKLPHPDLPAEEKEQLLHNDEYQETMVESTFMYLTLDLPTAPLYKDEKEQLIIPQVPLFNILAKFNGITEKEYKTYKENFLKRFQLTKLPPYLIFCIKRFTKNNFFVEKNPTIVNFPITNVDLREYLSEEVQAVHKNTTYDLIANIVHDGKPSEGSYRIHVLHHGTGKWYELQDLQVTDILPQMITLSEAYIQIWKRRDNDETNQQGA
How it was run: as §1

USP4 = biological target: T4, USP4 (UniProt Q13107)
T4 sequence (whole entry): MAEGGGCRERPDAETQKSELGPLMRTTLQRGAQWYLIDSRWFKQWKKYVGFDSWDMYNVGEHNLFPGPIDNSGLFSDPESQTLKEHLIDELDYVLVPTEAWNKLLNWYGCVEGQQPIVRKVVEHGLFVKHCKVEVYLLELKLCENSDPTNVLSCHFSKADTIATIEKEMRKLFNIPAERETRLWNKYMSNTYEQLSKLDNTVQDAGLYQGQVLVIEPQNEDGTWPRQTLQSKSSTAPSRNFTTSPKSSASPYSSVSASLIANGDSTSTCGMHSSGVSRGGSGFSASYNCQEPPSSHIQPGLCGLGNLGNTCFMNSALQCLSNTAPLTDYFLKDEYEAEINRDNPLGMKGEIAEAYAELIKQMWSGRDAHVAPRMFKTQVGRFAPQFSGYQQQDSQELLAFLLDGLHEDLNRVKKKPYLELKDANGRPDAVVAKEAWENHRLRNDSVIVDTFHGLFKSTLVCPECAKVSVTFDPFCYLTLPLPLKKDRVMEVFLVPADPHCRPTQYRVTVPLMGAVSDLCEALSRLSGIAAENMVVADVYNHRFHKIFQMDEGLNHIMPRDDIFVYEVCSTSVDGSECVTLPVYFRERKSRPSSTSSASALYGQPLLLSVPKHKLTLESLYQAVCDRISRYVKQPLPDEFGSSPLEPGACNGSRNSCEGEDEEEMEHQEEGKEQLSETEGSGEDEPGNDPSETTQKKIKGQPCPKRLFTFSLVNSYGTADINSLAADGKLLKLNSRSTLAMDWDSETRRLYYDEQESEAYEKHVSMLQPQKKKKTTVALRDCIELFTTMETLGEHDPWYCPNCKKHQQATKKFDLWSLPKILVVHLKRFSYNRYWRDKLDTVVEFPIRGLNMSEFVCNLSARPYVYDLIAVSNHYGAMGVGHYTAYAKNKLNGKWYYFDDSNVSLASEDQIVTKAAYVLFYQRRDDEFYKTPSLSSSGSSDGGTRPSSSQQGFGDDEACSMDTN
How it was run: as §1

Measured: log2 ratio of Biotin-Ahx-Ub-VS probe labelling

O=C(CCl)NC1CCCCNC1=O (stereo not given)
inactive: USP34 -0.126 | USP36 -0.314 | USP38 -0.0226 | USP39 0.0502 | USP4 -0.25
